Sampled rows, rich in hits. Any-hit rate of the full collection: about 12%.
USP7 inh: human USP7 deubiquitinase inhibition | AID 1645854 | Q93009 | actives 0.3% (n = 47,000) | purified USP7, Ub-rhodamine cleavage fluorescence | inhibition, % at 20 µM
UCHL1 block: human UCHL1 deubiquitinase inhibition. P09936. purified UCHL1, Ub-rhodamine cleavage fluorescence. inhibition, % at 20 µM. actives 0.2% (n = 47,000)
Target sequence (P09936 whole entry, looked up): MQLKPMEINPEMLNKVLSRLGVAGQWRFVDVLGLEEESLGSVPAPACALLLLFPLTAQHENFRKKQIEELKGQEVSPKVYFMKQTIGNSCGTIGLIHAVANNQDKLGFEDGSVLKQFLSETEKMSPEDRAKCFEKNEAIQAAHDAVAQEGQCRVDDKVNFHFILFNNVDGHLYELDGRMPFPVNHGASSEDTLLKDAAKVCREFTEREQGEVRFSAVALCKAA
USP8 inh: human USP8 deubiquitinase inhibition; purified USP8, Ub-rhodamine cleavage fluorescence, 30 min; actives 4.2% (n = 47,000); P40818; inhibition, % at 20 µM
USP17 inh: blocks human USP17 ubiquitin-rhodamine cleavage | actives 6.5% (n = 47,000) | inhibition, % at 50 µM | purified USP17, Ub-rhodamine cleavage fluorescence, 3 h | AID 1645855
USP30 block: inhibitors of human USP30 deubiquitinase; purified USP30, Ub-rhodamine cleavage fluorescence; inhibition, % at 25 µM; actives 5.3% (n = 47,000); AID 1645860
USP10 inh: human USP10 deubiquitinase inhibition; Q14694; purified USP10, Ub-rhodamine fluorescence, 60 min; inhibition, % at 20 µM; actives 1.1% (n = 47,000); AID 1645856
* marks the source's active call; other numbers are inactive results; i = inactive; . = no result shown. Rule as the data show it: active = inhibition above about 30%; inactive = the rest.

SMILES	USP7 inh	UCHL1 block	USP8 inh	USP17 inh	USP30 block	USP10 inh
CC1CCC23CC1C(C)(C)C2CC=C3C(=O)O (centres undefined)	3.3	-0.1	3.6	23.2	14.1	1.7
Cc1cc(C)cc(NC(=O)c2c(O)c3ccccc3[nH]c2=O)c1	9.0	3.8	42.0*	9.3	9.2	9.2
O=C1CC(c2ccccc2)Cc2nc(Nc3cc(Cl)cc(Cl)c3)ncc21 (centres undefined)	.	1.2	-2.5	32.9*	-4.8	1.0
COc1cccc(-n2ccn3cc(-c4ccccc4C)nc3c2=O)c1	-4.5	0.0	-11.7	-9.8	-34.5	1.4
Cc1nn(CC(=O)Nc2ccc(Br)c3cccnc23)c(=O)c2ccccc12	8.2	3.6	0.1	65.1*	13.9	3.2
COc1ccc2c(C)c(CC(=O)N[C@@H](Cc3c[nH]c4ccccc34)C(=O)O)c(=O)oc2c1OC	2.4	4.0	7.7	0.0	-12.9	0.4
COCCCn1c(SCC(=O)Nc2ccccc2C(=O)OC)nc2ccccc2c1=O	8.3	8.2	9.4	42.4*	69.7*	2.1
CCOc1ccc(S(=O)(=O)N2CCN=C2N2CCCCC2)cc1	-12.6	-0.6	-6.4	-7.6	-33.7	-2.1
C=C(CC[C@@H](C)[C@H]1CC[C@@H]2[C@]1(C)C[C@@H](O)[C@@]13C[C@@]14C(=O)C[C@H](O)[C@@](C)(C(=O)O)[C@@H]4C(=O)C[C@]23O)C(C)C	-145.3	-2.7	-8.7	35.1*	20.4	14.5
Clc1ccc2ncc(-c3nnnn3-c3ccc4ccccc4c3)c(-c3ccccc3)c2c1	-19.6	5.0	8.6	0.0	-0.6	3.7
COc1ccc(CC(=O)N2CCC(c3nc4ccccc4cc3C(N)=O)CC2)cc1	5.1	6.8	14.8	5.1	8.5	0.5
CC1Sc2cc(S(=O)(=O)CCC(=O)NCc3cccnc3)ccc2NC1=O (centres undefined)	-4.5	1.6	-13.1	-18.1	0.9	0.4
COc1ccccc1CNC(=O)Nc1cccc2ccccc12	1.3	-0.2	71.1*	52.8*	30.1*	5.4
Cc1ccc(C(C)C)cc1OCC(=O)Nc1nc2ccccc2[nH]1	6.8	-1.6	23.2	7.7	16.9	7.8
Cn1c(SCc2nc3ccccc3c(=O)[nH]2)nc2ccccc21	-3.0	-10.3	34.5*	-4.2	-83.5	-3.6
COc1cc(=O)c(C(=O)Nc2ccccc2)nn1-c1cccc(F)c1	-0.5	-1.2	-8.6	-3.9	8.9	0.0
COc1cc(OC)cc(C(=O)Nc2nnc3ccccn23)c1	-0.1	-3.4	-140.7	-34.6	-0.3	-1.8
CCOc1ccc2ccccc2c1C(=O)N1CCN(c2ncccn2)CC1	0.2	-2.0	-20.5	-8.4	-0.8	-0.3
CC(C)Cc1ccc(-c2cc(-c3ccc(C(F)(F)F)cc3)c(C#N)c(=O)[nH]2)cc1	35.1*	-2.0	11.5	16.4	15.0	63.6*
O=c1c2cnc3nc(-c4cccnc4)nn3c2ccn1CC1CCCO1 (centres undefined)	0.8	-5.4	9.8	8.4	0.0	1.6
Fc1cccc(-n2cc(-c3noc(-c4ccccn4)n3)nn2)c1	-1.5	1.0	7.6	30.1*	88.5*	3.7
Cc1cc2ccccc2n1CCNS(=O)(=O)c1ccc([N+](=O)[O-])cc1	-21.6	-18.9	-134.7	16.8	-63.0	-10.8
Cn1c(SCC(=O)c2ccc(F)cc2)nnc1-c1cc2ccccc2o1	1.9	-0.8	41.0*	73.0*	88.4*	6.4
COCCn1cnc2c1c(=O)n(CC(=O)NCc1ccccc1OC)c(=O)n2Cc1ccccc1	2.4	1.1	20.6	31.2*	45.3*	6.2
CCC(=O)Nc1nc2cc(NC(=O)Nc3cc(C)cc(C)c3)ccc2s1	12.1	-1.8	60.1*	19.3	48.2*	32.3*
CCC(=O)Nc1nc2ccc(NC(=O)Cc3ccc(OC)c(OC)c3)cc2s1	4.1	-0.3	-0.8	35.6*	4.5	0.8
CCC(C)Oc1cccc(C(=O)Nc2ccc(CN3CCOCC3)cc2)c1 (centres undefined)	-1.6	-2.4	7.0	-8.4	0.4	-4.9
Cc1nn(-c2ccc(C(=O)N3CCCCC3)cc2)c2c1C(=O)CC(C)(C)C2	-8.8	-6.7	-6.5	-24.5	-23.8	0.0

High-throughput results deposited in PubChem by Buhrlage Lab, Dana-Farber Cancer Institute and Novartis Institutes for BioMedical Research (Cambridge, Mass).
